# Source: PubChem (National Center for Advancing Translational Sciences (NCATS))
# An excerpt weighted towards active compounds, which were near 12% of everything screened.
# NS1 inh: influenza NS1 inhibition; actives 0.4% (n = 270,000); Potency, µM (top dose mostly 46.1 µM), without a hit: at the highest dose activity, positive = more growth; calls by dose curve; note: actives are rising curves; nearly all actives have a fitted effect of over 50% in size
#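 Recovery from NS1-induced slow growth read by OD600 in budding yeast switched to galactose assay medium (pH 6.0, -URA) at 1:100 dilution. Compound 23 nl per well; the matching strain lacking NS1 serves as control.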
# HCV inh: blocks hepatitis C virus | actives 3.4% (n = 340,000) | Potency, µM (titrated, usually from 41.8 µM), for inactives: top-dose activity change, negative = inhibition, hits mostly inhibitors | Huh7.5.1 HCVcc-Cre infection, luciferase reporter, 44 h; note: % is set by controls: 0 for no effect and ±100 for the full control effect
#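 Infectious HCV cell culture screen: compound-treated cells (1,000/well, pre-plated 4 h) are infected with HCVcc-Cre at roughly 0.5 moi and grown 44 h. Infection is quantified by luciferase signal after 15 min substrate incubation at room temperature.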
# SARS PLP yeast: blocks SARS-CoV papain-like protease in a yeast assay; S. cerevisiae expressing SARS-CoV PLpro, growth rescue; Potency, µM (series often up to 32.9 µM), for inactives: at the top dose activity, positive = growth rescue, most hits filed as activators; actives 0.19% (n = 330,000); AID 485353; calls by dose curve; note: 0% is about no effect; nearly all actives have a fitted effect of over 55% in size
# AMA1 RON2 block: inhibitors of Plasmodium falciparum AMA1-RON2 interaction. Potency, µM (series often up to 58.2 µM), without a hit: at the highest dose activity change, negative = inhibition, most hits filed as inhibitors. AlphaScreen AMA1-biotinylated RON2 peptide binding. actives 0.2% (n = 360,000);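 note: 0% = vehicle wells and -100% = peptide control; nearly all actives have a fitted effect of over 45% in size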
#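 AMA1 (3D7) with his tag at 25 nM final met compounds first, then biotinylated RON2 peptide at 25 nM; detection used donor plus acceptor beads, 10 µg/mL apiece, read by AlphaScreen after 30 min at room temperature.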
# Pf growth 96h: P. falciparum growth inhibition at 96 hour, primary screen for plastid delayed-death inhibitors; Potency, µM (highest dose often 28.7 µM), for inactives: top-dose activity change, negative = inhibition, hits mostly inhibitors; P. falciparum luciferase reporter growth, 96 h; AID 504834; actives 6.9% (n = 320,000); note: % is set by controls: 0 for no effect and ±100 for the full control effect
#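 Plates of compound plus infected erythrocytes (2% hematocrit, 0.05% parasitemia final) incubate 96 hours, 37 C, 5% CO2. Detection reagent added; reduced luminescence from the parasites' luciferase reporter flags inhibition.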
# Pf growth 48h: inhibits P. falciparum growth in the first generation, 48 h. P. falciparum luciferase growth in erythrocytes, 48 h. Potency, µM (titrated, usually from 28.7 µM), inactives show top-dose activity change, negative = inhibition, usual class: inhibitors. actives 5.9% (n = 310,000); note: % is set by controls: 0 for no effect and ±100 for the full control effect
#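 First compound was added to culture medium, then infected red cells at 0.1% parasitemia and 2% hematocrit (final). After incubation at 37 C under 5% CO2, luciferase detection reagent was dispensed and light output recorded.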
# * marks the source's active call; other numbers are inactive results; u = inconclusive; x = not tested or not shown; [ ] = another dose, or the depositor's remark. Unless noted, calls come from the whole dose curve; as a rule, active = well fitted curve in the direction sought with a large enough effect; inconclusive = small, poorly fitted or top-dose-only effect, or another doubt; inactive = no such curve, though single readings can be large; an effect the other way counts as inactive or inconclusive. Potency is the fitted concentration of half-maximal effect.
SMILES,NS1 inh,HCV inh,SARS PLP yeast,AMA1 RON2 block,Pf growth 96h,Pf growth 48h
O=C(C[n+]1cc(-c2ccccc2)n2c1CCC2)OCc1ccccc1,4%,17%,-18%,-1%,u,3%
COc1ccc(NC(=O)CCCCCN2C(=O)[C@@H]3Cc4ccccc4CN3C2=O)cc1Cl,18%,u,4%,14%,12µM*,-16%
Cc1cc(OCCn2ccnc2)ccc1C(C)C,16%,-9%,-7%,u,u,-8%
CCN(CC)S(=O)(=O)c1ccc(/C=C/C(=O)N(c2ccccn2)C2CCCCC2)cc1,x,-19%,3%,-14%,4.7µM*,-5%
CCCC(=O)C1C(=O)CC(C)(C)C(c2cc(C)no2)C1=O (configuration not stated),-70%,-1%,u,-2%,0.12µM*,7%
COc1ccc(C(=O)OCC(=O)Nc2c(C)n(C)n(-c3ccccc3)c2=O)cc1OC,x,6%,7%,-7%,-24%,3%
OCCC1CN(Cc2cnc(-c3cccc4ccccc34)nc2)CCN1C1CCCCC1 (configuration not stated),0%,-6%,1%,-5%,22%,u
COc1ccccc1C1NC(=O)NC(C)=C1C(=O)OCC1CCCCC1 (configuration not stated),x,x,x,-10%,x,x
CC(=O)N1CCN(S(=O)(=O)c2cccc(C(=O)NNC(=O)COc3ccc(Cl)cc3C)c2)CC1,x,2%,1%,130%,6%,u
CCN(CC(=O)Nc1ccccc1OC)C(=O)c1cc(S(=O)(=O)N2CCCCCC2)ccc1OC,x,u,7%,25%,5.2µM*,u
CCOC(=O)c1c(NC(=O)CSc2nc3ccccc3c(=O)n2-c2ccccc2)sc(C(C)=O)c1C,7%,3%,6%,-5%,2.3µM*,0.21µM*
CCOC(=O)C1(Cc2cccc(Cl)c2)CCCN(C(=O)CN2C(=O)CSC2=O)C1 (configuration not stated),-6%,1%,0%,-7%,25%,6%
COC(=O)c1ccc(/C=N/NC(=O)C2CC(=O)N(c3ccc(OC)cc3)C2)cc1 (configuration not stated),3%,x,-5%,u,0%,u
COC(=O)C(C)Sc1nnc(Cc2cc(=O)[nH]c(=O)[nH]2)n1-c1ccc(OC)cc1 (configuration not stated),-3%,13%,-2%,-4%,0.83µM*,x
Cc1ccc(C2CC2C(=O)NNC(=S)Nc2cccc(Cl)c2)cc1 (configuration not stated),-26%,0%,14µM*,10%,u,7%
COc1cccc(Nc2c(F)c(F)c(F)c(F)c2C(=O)O)c1,8%,7%,5%,-5%,13µM*,-7%
CCOC(=O)c1ccc(/[N+]([O-])=C/c2ccccc2)cc1,x,1%,-9%,u,194%,161%
CC1C/C(=C/c2cccn2C)C(=O)/C(=C/c2cccn2C)C1 (configuration not stated),27%,6.3µM*,-15%,u,u,x
Cc1cccc(OC(C)C(=O)Nc2cc(Cl)ccc2-n2cncn2)c1 (configuration not stated),x,u,6%,-6%,u,4.1µM*
Nn1cnnc1N/N=C/c1ccc(Cl)c([N+](=O)[O-])c1,x,9%,-4%,-10%,u,u
CN1C[C@@H]2[C@@H]3C(=O)N(C)C(=O)[C@@H]3[C@](Cc3ccccc3)(C1=O)N2C(=O)c1ccccc1,x,13%,x,14%,x,x
Cc1ccc(Oc2nc3ccccc3n3cccc23)cc1,-2%,7.9µM*,0%,5%,7%,-23%
COc1ccc(COCC(O)CN2CCC(CN3C(=O)c4cccc5cccc(c45)C3=O)CC2)cc1OC (configuration not stated),4%,u,0%,5%[2.32 µM],12µM*,u
CC(C)CNc1nc2ncnc(N)c2[nH]1,-4%,x,x,x,x,x
CN(C)/C=C1\N=C(c2ccccc2)OC1=O,x,u,-6%,14%,35%,27%
SMILES,NS1 inh,HCV inh,SARS PLP yeast,AMA1 RON2 block,Pf growth 96h,Pf growth 48h
CCn1ccc2cc(OC)ccc2c1=S,-4%,-16%,8%,-11%,83%,u
COc1cc(OC)c(C(=O)OCC(=O)N(Cc2ccccc2)C(C)(C)C)cc1OC,-3%,-9%,2%,-2%,u,0%
O=C1c2cccc3cccc(c23)C(=O)N1CCN1CCN(CC(O)COCc2ccc(Cl)cc2)CC1 (configuration not stated),-15%,11µM*,-26%,u,u,u
CCOC(=O)C1CCCN(c2ncnc3c2oc2ccccc23)C1 (configuration not stated),-81%,5%,-5%,-1%,56%,49%
Cc1ccc(C(=O)Cc2ccccc2)cc1,x,-2%,x,64%,x,x
Cc1ccc(OCCCn2ccnc2)cc1C,-8%,1%,-7%,-5%,-39%,u
